Dyrk1A ADPGlo: Dyrk1A (rat) kinase inhibition | Q63470 | ADP-Glo luminescence, NFATc1 peptide | inhibition, % at 12.5 µM | hit rate 0.43% among 310,000 | AID 504441; in the data active = inhibition above about 50%;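 also: plate controls were vehicle with enzyme for no effect and no enzyme for full effect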
HSF1 activator: increases HSF-1 driven luciferase reporter signal | AID 504408 | activation, % at 9 µM | hit rate 1.7% among 300,000 | NIH3T3-HGL HSF-1 luciferase reporter, MG132, 8 h; 100% = twice DMSO control signal;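 active = mean replicate activation of at least 50% with a set share of replicates each reaching 50%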;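 also: 0% = median of the neutral control wells and 100% = twice that signal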
NPR2 activator: GC-B (human) receptor activation; P20594; HEK293-GC-B cells, CNP EC30, cGMP TR-FRET; 0% at EC30 CNP, 100% saturating CNP; hit rate 0.11% among 370,000; AID 1920062; activation, % at 10 µM;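 active = activation at 10 µM reaching about 35% in either raw or pattern-adjusted values, limit read from the data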
NPR1 activator: GC-A (human) enzyme activation; hit rate 0.14% among 370,000; P16066; activation, % at 10 µM; AID 1671463; HEK293 GC-A cells, cGMP TR-FRET, EC30 ANP; 0% at EC30 ANP, 100% saturating ANP; in the data active = activation above about 40%
Target sequence (P16066 whole entry, looked up): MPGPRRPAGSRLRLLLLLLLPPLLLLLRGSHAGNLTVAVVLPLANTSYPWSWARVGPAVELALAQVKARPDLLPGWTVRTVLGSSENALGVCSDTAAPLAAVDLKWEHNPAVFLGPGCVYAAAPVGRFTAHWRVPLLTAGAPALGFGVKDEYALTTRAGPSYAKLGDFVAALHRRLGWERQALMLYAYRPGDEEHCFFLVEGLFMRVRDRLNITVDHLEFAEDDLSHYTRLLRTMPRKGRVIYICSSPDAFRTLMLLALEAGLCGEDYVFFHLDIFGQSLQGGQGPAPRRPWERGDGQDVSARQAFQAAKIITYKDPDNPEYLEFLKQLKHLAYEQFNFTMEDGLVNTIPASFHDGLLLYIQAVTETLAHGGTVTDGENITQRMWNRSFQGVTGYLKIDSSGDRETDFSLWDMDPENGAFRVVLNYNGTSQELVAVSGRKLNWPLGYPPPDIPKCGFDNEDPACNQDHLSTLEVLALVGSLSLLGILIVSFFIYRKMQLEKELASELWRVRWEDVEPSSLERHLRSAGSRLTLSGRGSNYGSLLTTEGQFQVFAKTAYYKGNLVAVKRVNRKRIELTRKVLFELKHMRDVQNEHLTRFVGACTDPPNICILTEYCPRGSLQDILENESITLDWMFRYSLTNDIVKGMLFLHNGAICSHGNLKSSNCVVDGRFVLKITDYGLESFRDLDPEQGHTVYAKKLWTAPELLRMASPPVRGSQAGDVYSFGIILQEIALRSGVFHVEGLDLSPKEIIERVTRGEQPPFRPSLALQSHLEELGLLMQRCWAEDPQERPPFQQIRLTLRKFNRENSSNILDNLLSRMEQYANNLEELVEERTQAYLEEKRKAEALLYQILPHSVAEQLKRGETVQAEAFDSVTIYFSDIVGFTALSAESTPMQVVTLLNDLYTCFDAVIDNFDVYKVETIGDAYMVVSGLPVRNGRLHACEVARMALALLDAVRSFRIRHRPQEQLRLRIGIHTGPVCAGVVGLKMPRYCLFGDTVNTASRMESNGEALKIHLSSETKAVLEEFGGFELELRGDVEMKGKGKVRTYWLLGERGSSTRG
aDG glyco up: alpha-DG glycosylation activation; Pro5-aDG cells, alpha-DG glycosylation AlphaScreen (IIH6); 0% Pro5, 100% B10-LARGE cell signal; activation, % at 10 µM; hit rate 0.22% among 360,000;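 active = activation of at least 8% versus controls, or a plate z-score of at least 8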;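 also: Pro5 are CHO cells carrying HIG-tagged alpha-DG that lacks glycosylation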
HSF1 inh: HSF1 inhibition; hit rate 0.77% among 300,000; NIH3T3-HGL HSE-luciferase, MG132-induced, luminescence 8 h; stronger effect = lower value; AID 2098; activity change, negative = inhibition, % at 7.5 µM (by protocol);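 active = more than half of replicate wells show activity change below -50%, luminescence cut by over half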;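 also: luciferase reports HSF-1 transcriptional activity via heat shock element; 0% = median of DMSO wells and -100% = zero luminescence signal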
The depositor's hits bear a star; . = no result given. Only some compounds are listed: those with a hit (about 2.5% of all), similar ones and a draw of the others.

SMILES | Dyrk1A ADPGlo | HSF1 activator | NPR2 activator | NPR1 activator | aDG glyco up | HSF1 inh
Cc1cccc(CS(=O)(=O)c2ncc(Cl)c(C(=O)NCc3ccc4c(c3)OCO4)n2)c1 | 3 | 317* | 18 | 22 | 0 | 268
CCN1CCN(Cc2ccc(NC(=O)c3ccc(C)c(NC(=O)c4cc(-c5ccc(Br)cc5)n[nH]4)c3)cc2C(F)(F)F)CC1 | 5 | -54 | 0 | 0 | 0 | -39
Cn1c(NC(=O)CCC2CCCCC2)cc(=O)n(C)c1=O | 1 | 55* | -1 | 9 | 0 | 36
O=C(NC(=S)NCCC1=CCCCC1)c1ccco1 | -3 | 62* | 1 | 4 | 0 | 27
C[N+]1(CCC(=O)c2ccccc2)CCCCC1 | -3 | -8 | 0 | 73* | 0 | -3
CCN(CC)c1ccc(NC2=C(Cl)C(=O)c3ccccc3C2=O)cc1 | 3 | . | . | . | -1 | .
S=C(Nc1ccc2snnc2c1)N1CCN(c2ccccn2)CC1 | -4 | -1 | 6 | 2 | 0 | 20
N#CC(C#N)=C1C=CC=CN1/C(=C\c1ccccc1)C(=O)c1cccs1 | 26 | 214* | -2 | -37 | 0 | 182
COc1ccc(S(=O)(=O)N2CCN(C(=O)[C@@H]3CCCN3C(=O)c3cccs3)CC2)cc1 | 6 | . | -3 | -2 | 0 | .
Cc1c(C(=O)Nc2nc3ccccc3[nH]2)oc2ccccc12 | 23 | 68* | 1 | 2 | 0 | 31
COc1ccc(Cl)cc1NC(=O)c1cccc(S(=O)(=O)Nc2c(C)n(C)n(-c3ccccc3)c2=O)c1 | . | . | -7 | -7 | . | .
Cn1c(=O)c(/C=C/c2ccccc2)nc2ccccc21 | -5 | 45 | -4 | 3 | 0 | 17
CC(=O)NCCC1CCN(C(=O)c2cc(COc3ccc(C)nc3)on2)CC1 | 0 | 0 | 0 | 2 | 0 | -1
CCCCCCCCn1cnc2c(N)c(C)c(C)cc21 | 3 | 12 | -1 | 2 | 0 | -1
O=C(CCc1nnc2ccc(N3CCC4(CC3)OCCO4)nn12)N1CCCCC1 | -2 | -9 | -3 | -1 | 0 | -3
COc1cc(OC)c(C(=O)C=Cc2ccc(OC)c(OC)c2)c(OC)c1 | . | . | 4 | 9 | 1 | .
Cc1ccc(/C=N/N2C(=O)c3ccccc3NC2c2ccc(C)cc2)cc1 (stereo unspecified) | 2 | 55* | 6 | 3 | 0 | 29
Cc1ccc(OCCn2cnc3ccccc3c2=O)c([N+](=O)[O-])c1 | 4 | 58* | -9 | -3 | 0 | 26
O=C(Nc1cccc(S(=O)(=O)N2CCCC2)c1)c1cccnc1 | . | -2 | -3 | 2 | 0 | -1
N#C/C(=C\c1ccc(O)cc1)C(=O)NCc1cccc(Cl)c1 | 51* | 7 | 0 | -2 | 0 | 0
CSc1c(C#N)c(N)nc2sc(C(=O)c3ccccc3)c(N)c12 | 28 | 116* | -7 | -7 | 1 | 81
Cc1cccc2cc(C(c3nnnn3C(C)(C)C)N(Cc3ccco3)CC3CCCO3)c(=O)[nH]c12 (stereo unspecified) | 4 | 7 | -1 | -6 | 0 | -8
c1ccc(CCNc2nc(-c3ccccn3)cs2)cc1 | -5 | 53* | 3 | 1 | 2 | 32
NC(=O)C1(Nc2ccc(-c3ccc(Cl)cc3)cc2)CCCC1 | 3 | . | -9 | 58* | 0 | .
O=C1CCCC/C1=N\Nc1ccc(OCc2ccccc2)cc1 | -1 | 19 | -3 | 1 | 0 | 8
SMILES | Dyrk1A ADPGlo | HSF1 activator | NPR2 activator | NPR1 activator | aDG glyco up | HSF1 inh
C=CCn1c(SCC(=O)NCC2CCCO2)nnc1C1CCCCC1 (stereo unspecified) | -1 | 11 | 5 | -1 | 0 | 0
O=C(O)c1ccc(-c2nnn(Cc3ccccc3F)n2)cc1 | 8 | 12 | -2 | -1 | 0 | 17
C[C@H](NC(=O)c1ccc(Cl)cc1)C(=O)NCCc1ccc(S(N)(=O)=O)cc1 | 1 | 1 | -1 | 0 | 0 | -4
Cc1ccc(COc2ccc3c(c2)OCO3)cc1 | 2 | 59* | 4 | 1 | 0 | 51
Cc1ccc(C(=O)OCC(=O)N2CC(C)OC(C)C2)cc1 (stereo unspecified) | -4 | 3 | 2 | 1 | 0 | -5
CC(=O)N(c1ccc2oc(=O)sc2c1)S(=O)(=O)c1cccs1 | -2 | 9 | 4 | 5 | 0 | 4
Cn1c(=NC(=O)c2ccc(S(=O)(=O)N3CCCc4ccccc43)cc2)sc2cc(S(C)(=O)=O)ccc21 | -1 | -6 | -1 | 6 | 3 | -9
c1ccc(CCNc2nc(-c3cccnc3)cs2)cc1 | -2 | 8 | . | . | 0 | 4
CC(=O)c1ccc(OCCCC(=O)OCc2nnc(-c3ccc(Cl)cc3)o2)cc1 | 0 | 3 | -7 | -3 | 0 | 5
COc1ccc(-c2csc3nc(-c4cccnc4)nc(Cl)c23)cc1OC | 1 | -13 | 5 | 2 | 1 | 5
O=S(=O)(c1cc(F)ccc1F)N1CCC2(CC1)OCCO2 | -7 | -18 | -2 | 4 | 0 | -16
COc1ccc(OC)c(S(=O)(=O)Nc2cc3c4c(c2)CC(=O)N4CCC3)c1 | 14 | 2 | 2 | -1 | 1 | -4
Nc1c(C(=O)c2ccccc2)sc2snc(SCC(=O)c3ccccc3)c12 | -13 | 111* | 5 | 3 | 0 | 51
CC1CCN(C(=O)c2ccc(-c3ccccc3Cl)o2)CC1 | 35 | 56* | -5 | 1 | 1 | 38
CC(C)(C)OC(=O)N1CCOCCOCCN(C(=O)OC(C)(C)C)CCOCCOCC1 | 2 | 7 | 4 | -4 | 0 | -5
Cc1ccccc1NC(=O)c1onc2c1CCCC2 | 10 | 43 | -4 | 1 | 0 | 17
COc1ccc(C(=O)Nn2c(SCC(=O)NCc3ccccc3)nc3ccccc3c2=O)cc1 | 3 | -68 | 3 | 1 | 0 | -61*
O=C(Nc1ccc(Cl)c(Cl)c1)c1ccc(Cn2cc(Cl)cn2)cc1 | 2 | 72* | 0 | 3 | 4 | 40
CCCS/C(N)=N/N=C/c1ccccc1O | 4 | 56* | -6 | 3 | 1 | 13
CC(=O)c1ccc(OCC(=O)c2ccc(-c3ccccc3)cc2)cc1 | 0 | -7 | 0 | 4 | 0 | -3
Cc1ccc(C2=NN(C(=O)CCl)C(c3cccs3)C2)o1 (stereo unspecified) | -5 | 58* | 2 | -11 | 1 | 31
Cc1cccn2cc(-c3ccccc3)nc12 | 2 | 69* | 3 | 1 | 0 | 30

Screens deposited in PubChem BioAssay by several laboratories.
